According to PubChem BioAssay AID1159580 (chemical genetic matrix, 2015):
“And” between values parts separate entries of the source, which are not always exact repeats. Equal values may be shown once. Out of some 5,500 compounds screened, about 2,000 (36%) were called active. Another 18% or so got no clear call; they are omitted. Rule as the data show it: active = normalized growth mostly below about 0.91 (no sharp cut-off); inconclusive = no clear call, values can overlap the other calls; inactive = mostly above about 0.92. The list shows a part of the results.

Experiment: chemical genetic growth profiling, strain panel (AID 1159580);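 also: tested at 20 µM; growth read once vehicle control cultures reached saturation at 30 °C; 1 = growth at the plate median or of vehicle wells; lower values mean less growth of the strain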
Conditions: S. cerevisiae deletion strains, growth OD

Measured: normalized growth

CCOc1ccc(C(=O)c2ccc(O)c(O)c2O)cc1
active: locus YAL021C, strain ccr4, hits give low values 0.754 | locus YAL026C, strain drs2, hits give low values 0.844 | locus YBL061C, strain skt5, hits give low values 0.898 | locus YBR023C, strain chs3, hits give low values 0.84 | locus YBR231C, strain swc5, hits give low values 0.829 | locus YBR279W, strain paf1, hits give low values 0.927 | locus YCL029C, strain bik1, hits give low values 0.857 | locus YCL061C, strain MRC1, hits give low values 0.908 | locus YDL074C, strain BRE1, hits give low values 0.741 | locus YDL101C, strain DUN1, hits give low values 0.849 | locus YDL134C, strain PPH21, hits give low values 0.853 | locus YDL185W, strain tfp1, hits give low values 0.845 | locus YDL192W, strain arf1, hits give low values 0.868 | locus YDR069C, strain doa4, hits give low values 0.703 | locus YDR101C, strain arx1, hits give low values 0.911 | locus YDR137W, strain rgp1, hits give low values 0.701 | locus YDR162C, strain NBP2, hits give low values 0.823 | locus YDR318W, strain mcm21, hits give low values 0.907 | locus YDR334W, strain swr1, hits give low values 0.877 | locus YDR335W, strain msn5, hits give low values 0.858 | locus YDR502C, strain sam2, hits give low values 0.861 | locus YEL003W, strain gim4, hits give low values 0.893 | locus YEL061C, strain CIN8, hits give low values 0.901 | locus YER015W, strain faa2, hits give low values 0.883 | locus YER111C, strain swi4, hits give low values 0.72 | locus YFR010W, strain ubp6, hits give low values 0.854 | locus YGL086W, strain mad1, hits give low values 0.86 | locus YGL173C, strain kem1, hits give low values 0.853 | locus YGL248W, strain PDE1, hits give low values 0.837 | locus YGR078C, strain PAC10, hits give low values 0.821 | locus YGR135W, strain pre9, hits give low values 0.85 | locus YHR027C, strain rpn1, hits give low values 0.869 | locus YHR030C, strain SLT2, hits give low values 0.824 | locus YHR079C, strain IRE1 (second series), hits give low values 0.902 | locus YHR129C, strain ARP1, hits give low values 0.826 | locus YHR142W, strain chs7, hits give low values 0.786 | locus YHR200W, strain rpn10, hits give low values 0.886 | locus YJL095W, strain BCK1 (second series), hits give low values 0.908 | locus YJL095W, strain BCK1, hits give low values 0.784 and 0.833 | locus YJL164C, strain tpk1, hits give low values 0.877 | locus YJL187C, strain SWE1 (second series), hits give low values 0.632 | locus YJL187C, strain SWE1, hits give low values 0.915 | locus YJR066W, strain TOR1, hits give low values 0.812
inactive: locus YAL030W, strain snc1, hits give low values 0.936 | locus YBR009C, strain hhf1, hits give low values 0.926 | locus YBR021W, strain FUR4, hits give low values 0.926 | locus YBR171W, strain sec66, hits give low values 0.899 | locus YBR229C, strain ROT2, hits give low values 0.979 | locus YCL011C, strain gbp2, hits give low values 0.945 | locus YCL016C, strain dcc1, hits give low values 0.919 | locus YCL069W, strain vba3, hits give low values 0.96 | locus YCR088W, strain abp1, hits give low values 0.949 | locus YDL005C, strain med2, hits give low values 0.973 | locus YDL035C, strain GPR1, hits give low values 0.899 | locus YDL040C, strain nat1, hits give low values 0.971 | locus YDR001C, strain nth1, hits give low values 0.963 | locus YDR159W, strain sac3, hits give low values 0.924 | locus YDR195W, strain ref2 1.04 | locus YDR297W, strain sur2, hits give low values 0.928 | locus YDR388W, hits give low values 0.955 | locus YDR392W, strain spt3, hits give low values 0.87 | locus YEL037C, strain rad23, hits give low values 0.928 | locus YEL061C, strain CIN8 (second series), hits give low values 0.958 | locus YER016W, strain bim1, hits give low values 0.924 | locus YER110C, hits give low values 0.989 | locus YER155C, strain BEM2 (second series), hits give low values 0.902 | locus YER155C, strain BEM2, hits give low values 0.991 | locus YER167W, strain BCK2, hits give low values 0.953 | locus YGL078C, strain dbp3, hits give low values 0.965 | locus YGL167C, strain pmr1, hits give low values 0.917 | locus YGL227W, strain vid30, hits give low values 0.982 | locus YGL240W, strain doc1, hits give low values 0.955 | locus YGL253W, strain hxk2, hits give low values 0.928 | locus YGR252W, strain gcn5, hits give low values 0.861 | locus YHR013C, strain ard1, hits give low values 0.852 | locus YHR079C, strain IRE1, hits give low values 0.898 | locus YHR094C, strain hxt1, hits give low values 0.993 | locus YIL066C, strain RNR3, hits give low values 0.88 | locus YIL073C, strain SPO22, hits give low values 0.848 | locus YIL125W, strain kgd1, hits give low values 0.951 | locus YIR030C, strain dcg1, hits give low values 0.976 | locus YJL092W, strain hpr5, hits give low values 0.955 | locus YJL115W, strain asf1, hits give low values 0.966 | locus YJL129C, strain trk1, hits give low values 0.944 | locus YJL134W, strain LCB3, hits give low values 0.968 | locus YJL154C, strain vps35, hits give low values 0.953 | locus YJL166W, strain qcr8, hits give low values 0.933 | locus YJL168C, strain set2, hits give low values 0.963
